An excerpt weighted towards active compounds, which were near 4.1% of everything screened.
FBA Mtb inh – inhibitors of M. tuberculosis fructose-bisphosphate aldolase | P9WQA3 | purified M. tuberculosis FBA, fluorescence read-out | inhibition, % at 1 µM | actives 2.3% (n = 360,000); in the data active means inhibition above about 27%;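 further: 0% = vehicle and 100% = reference inhibitor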
Target sequence (P9WQA3 whole entry, looked up): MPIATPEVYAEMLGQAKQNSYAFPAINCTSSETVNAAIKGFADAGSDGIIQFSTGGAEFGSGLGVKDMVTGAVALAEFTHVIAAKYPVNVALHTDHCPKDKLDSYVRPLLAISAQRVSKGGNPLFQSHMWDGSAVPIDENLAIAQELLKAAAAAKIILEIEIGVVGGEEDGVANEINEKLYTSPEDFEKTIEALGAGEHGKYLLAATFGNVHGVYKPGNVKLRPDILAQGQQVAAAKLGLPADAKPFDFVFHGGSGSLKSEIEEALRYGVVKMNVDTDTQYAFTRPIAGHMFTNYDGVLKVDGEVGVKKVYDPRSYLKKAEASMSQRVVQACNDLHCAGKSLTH
GDH-TPI counter – GDH-TPI coupled enzyme inhibition counter-screen | GDH-TPI coupled enzyme counterscreen, NADH absorbance | inhibition, % at 4.8 µM | actives 1.2% (n = 360,000) | AID 588335; in the data active means inhibition above about 30%;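 further: 0% = DMSO wells and 100% = wells lacking the enzyme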
RecA intein inh – Mtb RecA intein splicing inhibition; cell-free RecA intein splicing, fluorescence; inhibition, % (concentration not given with the values); actives 0.75% (n = 290,000); AID 2221; in the data active means inhibition above about 30%;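 further: 0% = vehicle wells and 100% = reference inhibitor control wells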
UGM FP inh – inhibitors of M. tuberculosis UDP-galactopyranose mutase; actives 0.06% (n = 320,000); AID 504406; purified UGM, fluorescence polarization probe displacement; inhibition, % at 10 µM; in the data active means inhibition above about 10%, passing the limit was not always enough
BH1578 lux ind – induces V. cholerae light production without autoinducers. V. cholerae BH1578 lux reporter, luminescence, 6 h. activation, % at 18.7 µM. actives 0.16% (n = 350,000). AID 588436; in the data active means activation mostly above about 9.7%, no sharp cut-off
Rv3671c inh – Rv3671c (M. tuberculosis) protease inhibition. inhibition, % at 5.96 µM. actives 0.048% (n = 320,000). AID 2606; in the data active means inhibition above about 38%;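 further: extracellular domain of Rv3671c used as enzyme; 0% = enzyme with DMSO and 100% = no enzyme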
* = called active by the depositor; i = inactive; . = no result shown; + = active, no number; ! = not active in a repeat.

SMILES	FBA Mtb inh	GDH-TPI counter	RecA intein inh	UGM FP inh	BH1578 lux ind	Rv3671c inh
O=C(NNS(=O)(=O)c1ccc(F)cc1)c1ccccc1F	-3.4	-16.8	-3.4	-2.7	0.2	3.2
Fc1ccc(/C=N/n2c(C3CCCCC3)n[nH]c2=S)cc1	1.1	2.5	0.4	1.9	0.6	0.0
Cc1cc(Br)ccc1Nc1nc(N)nc(N)c1N=O	5.3	32.5*	.	.	i	.
Cc1c(C)c2c(OCC(=O)N3CCC(O)CC3)cc3c(c2oc1=O)CCC(C)(C)O3	+	31.4*	.	-0.3	-0.3	-2.1
COc1cccc(C(=O)Nc2cc(-c3cn4cccnc4n3)ccc2C)c1	+	15.8	-2.5	-2.6	-0.1	-1.1
O=C1N=C(N2CCOCC2)S/C1=C\c1ccc(OS(=O)(=O)c2ccccc2)cc1	-0.3	18.2	9.4	-1.0	i	-0.7
COc1cc(/C=N/NC(=O)c2ccc3c(c2)OCO3)ccc1O	0.6	34.7*	-1.7	-0.4	-0.1	.
CC1(C)CC(=O)C(C(C#Cc2ccccc2)C2=C(O)CC(C)(C)CC2=O)=C(O)C1	1.7	10.8	1.2	0.8	1.4	6.2
CC(=O)c1cccc(Nc2cc(C)nc3c(C)cccc23)c1	1.5	4.8	2.1	-2.7	-0.5	3.9
COc1ccc(NC(=O)Cn2cc(C(=O)c3ccco3)c3ccccc32)cc1	1.5	30.9*	.	2.4	0.2	-26.3
O=C(CNC1=NCCC1)c1ccc(Cl)cc1	3.0	15.4	45.2*	-0.7	-0.4	-6.9
COc1cc(C(=O)N/N=C/c2cc([N+](=O)[O-])cs2)cc(OC)c1OC	-3.6	36.1*	-8.4	0.3	-0.3	12.3
CC(C)NC(=O)N(C)C[C@@H]1OCc2cnnn2CCCC(=O)N([C@H](C)CO)C[C@H]1C	-1.7	9.0	.	.	-0.5	.
CCNC(=O)c1cc2c(=O)n3cccc(C)c3nc2n(Cc2ccc(C)cc2)c1=N	111.9*	4.1	i	3.4	-0.7	3.6
CCCN(CCC)CCNC(=O)CCC(=O)Nc1ccc2nc(N3CCOCC3)cc(C)c2c1	127.4*	9.7	-0.9	-0.9	-0.5	-10.2
Cc1nnc(SCc2cccc3ccccc23)n(N)c1=O	-1.7	-1.5	1.9	0.9	-1.5	-1.2
Cc1c(C(=O)C(=O)N2CCC3(CC2)OCCO3)c2ccccc2n1C	2.0	46.3*	4.1	1.6	-0.1	-8.8
OC1c2cc(Br)ccc2N=C2CCCCCN21 (centres undefined)	5.1	5.2	.	.	-0.4	.
Cn1c(Nc2ccc(Cl)cc2)cc(=O)n(C)c1=O	0.0	1.5	-2.2	1.4	-0.4	-4.0
N#C/C(=C\c1ccc(O)cc1)C(=O)O	-1.2	34.7*!	.	.	-0.4	.
Cc1cccc(C(=O)NNC2=CC(=O)CC(C)(C)C2)c1O	4.8	37.4*	-2.4	1.0	-0.5	3.4
Cc1ccc(NC(=O)Cc2n[nH]c(=S)n2C)cc1	3.5	-9.5	2.5	1.2	-0.5	-2.0
CC(C)OCCCn1c(=NC(=O)c2ccncc2)c(C#N)cc2c(=O)n3ccccc3nc21	3.9	4.6	.	38.1*	3.3	-1.6
COc1cccc(/C=N/Nc2nn3cnnc3c3ccccc23)c1O	1.8	32.5*	-2.4	0.3	i	14.7
CSc1cccc(NC(=S)N(CCCN2CCCC(C)C2)Cc2cccs2)c1 (centres undefined)	0.3	0.3	-0.6	-1.6	-0.9	-12.9
Cc1ccc(C(=O)NC2CCCc3ccccc32)cc1[N+](=O)[O-] (centres undefined)	5.8	-0.8	5.0	-1.2	i	-6.5
CCCS(=O)(=O)NC(=O)C1(C)CCCN(C(=O)c2cc(F)cc(F)c2)C1 (centres undefined)	-5.1	2.2	.	.	i	.
COc1ccc(C(=O)NCc2ccco2)cc1S(=O)(=O)NC1CC1	-1.9	1.4	.	1.8	-2.7	-13.0
CCc1cccc(NC(=O)Cn2cccc2)c1	-1.6	-2.1	-1.0	-0.8	2.5	0.6
CCC(CC)NC(=O)c1ccc2c(c1)OCCO2	-0.4	-3.2	-6.7	0.4	25.0*	1.4
